Screens from PubChem.
GPT2 inhibitor: GPT2 alanine aminotransferase inhibition | Recombinant GPT2, coupled pyruvate oxidase/HRP Amplex Red fluorescence | Q8TD30 | AID 1671188 | Potency, µM (top dose mostly 57.7 µM), for the others: at the top dose activity change, negative = inhibition, hits mostly inhibitors | hit rate 0.25% among 100,000; note: % is set by controls: 0 for no effect and ±100 for the full control effect; nearly all actives have a fitted effect of over 60% in size
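Fluorescence of coupled pyruvate oxidase/HRP/Amplex Red system (50uM Amplex, 30 min, dark) reports pyruvate formed by GPT2. Enzyme reaction: 10ng/uL GPT2, 2mM L-alanine, 250uM a-KG, 30 min room temperature, pH 7.5; 50uM AOA control.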
HEK293 tox: cytotoxic compounds in HEK 293 cells | HEK 293 viability, ATP luminescence (CellTiter-Glo), 48-72 h | Potency, µM (highest dose often 115 µM), for inactives: at the highest dose activity change, negative = cytotoxicity, actives largely listed as inhibitors | hit rate 6.6% among 94,000 | AID 1345083; note: % is set by controls: 0 for no effect and ±100 for the full control effect; nearly all actives have a fitted effect of over 60% in size
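Viability of HEK 293 cells, plated at 250 cells/well, was judged by cellular ATP after compound treatment for 48 or 72 hr. Luminescence was imaged 10 min after CellTiter-Glo addition at room temperature.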
NIH3T3 tox: kills NIH 3T3 cells | NIH 3T3 viability, CellTiter-Glo ATP luminescence, 48-72 h | Potency, µM (doses to about 96.7 µM), without a hit: top-dose activity change, negative = cytotoxicity, actives largely listed as inhibitors | hit rate 4.3% among 94,000; note: % is set by controls: 0 for no effect and ±100 for the full control effect; nearly all actives have a fitted effect of over 55% in size
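ATP-dependent luminescence (CellTiter-Glo) served as the viability signal for NIH 3T3 cells treated with compound for 48 or 72 hr at 37 °C.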
Luciferase inh: inhibitors of firefly (Photinus pyralis) luciferase. hit rate 2.5% among 76,000. Potency, µM (doses to about 115 µM), usual class: inhibitors. purified P. pyralis luciferase, luminescence, biochemical. P08659; note: % is set by controls: 0 for no effect and ±100 for the full control effect; nearly all actives have a fitted effect of over 65% in size
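Inhibitors were tested against purified firefly luciferase in a biochemical, low-substrate format (both substrates at 10uM) and luminescence measured with a CCD imager.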
NPR1 antag: blocks ANP-stimulated signaling of human Npr1 receptor. Potency, µM (titrated, usually from 46.3 µM), for inactives: top-dose activity change, negative = inhibition, usual class: inhibitors. HEK293 hNpr1 GloSensor cGMP, ANP-stimulated luminescence. P16066. AID 1347048. hit rate 1.6% among 76,000; calls by dose curve; note: % is set by controls: 0 for no effect and ±100 for the full control effect; nearly all actives have a fitted effect of over 60% in size
Target sequence (P16066 whole entry, looked up): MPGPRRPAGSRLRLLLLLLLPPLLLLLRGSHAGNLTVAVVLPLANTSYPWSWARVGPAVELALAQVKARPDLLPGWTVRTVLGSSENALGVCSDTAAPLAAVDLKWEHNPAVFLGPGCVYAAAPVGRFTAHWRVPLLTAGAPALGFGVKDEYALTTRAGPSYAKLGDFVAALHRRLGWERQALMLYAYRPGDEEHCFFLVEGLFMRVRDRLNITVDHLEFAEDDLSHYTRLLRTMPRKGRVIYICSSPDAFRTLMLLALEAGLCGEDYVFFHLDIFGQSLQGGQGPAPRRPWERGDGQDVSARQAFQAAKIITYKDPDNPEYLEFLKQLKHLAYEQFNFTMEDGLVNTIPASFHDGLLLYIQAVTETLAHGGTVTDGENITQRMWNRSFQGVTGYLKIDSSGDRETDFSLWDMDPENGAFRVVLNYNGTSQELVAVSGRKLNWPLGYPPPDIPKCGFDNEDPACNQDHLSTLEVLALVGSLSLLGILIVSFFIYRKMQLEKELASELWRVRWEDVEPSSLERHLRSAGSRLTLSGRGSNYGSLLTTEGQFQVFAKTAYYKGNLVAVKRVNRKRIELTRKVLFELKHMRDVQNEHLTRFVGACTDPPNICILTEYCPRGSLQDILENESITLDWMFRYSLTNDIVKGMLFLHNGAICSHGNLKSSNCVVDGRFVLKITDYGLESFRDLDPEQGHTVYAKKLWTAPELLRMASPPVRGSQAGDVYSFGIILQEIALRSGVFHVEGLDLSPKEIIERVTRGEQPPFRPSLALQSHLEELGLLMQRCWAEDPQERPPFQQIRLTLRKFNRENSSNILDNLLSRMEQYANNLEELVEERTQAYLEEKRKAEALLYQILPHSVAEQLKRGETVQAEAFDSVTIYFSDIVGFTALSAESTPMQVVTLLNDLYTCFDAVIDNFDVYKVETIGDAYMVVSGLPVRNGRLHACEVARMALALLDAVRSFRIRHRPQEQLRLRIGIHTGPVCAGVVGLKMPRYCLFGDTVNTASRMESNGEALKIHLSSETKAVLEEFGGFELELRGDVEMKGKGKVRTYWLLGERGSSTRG
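HEK293 cells stably expressing human Npr1 and cGMP GloSensor pGS-40F, loaded 2 h with 2% GloSensor reagent, given compound 30 min at room temperature. Luminescence read before and 20 min after 0.1 nM hNppA.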
Npr1 antag conf: hNpr1 antagonism, confirmation assay; shares compounds with NPR1 antag; HEK293 hNpr1 cGMP GloSensor luminescence, ANP-stimulated; Potency, µM (titrated, usually from 57.6 µM), without a hit: at the highest dose activity change, negative = inhibition, actives largely listed as inhibitors; hit rate 76% among 1,400; AID 1347044; calls by dose curve; note: nearly all actives have a fitted effect of over 70% in size
NPR2 antag: hNpr2 antagonism, selectivity versus Npr1; shares compounds with NPR1 antag; HEK293 hNpr2 GloSensor cGMP luminescence, CNP-stimulated; Potency, µM (doses to about 57.6 µM), for the others: at the top dose activity change, negative = inhibition, usual class: inhibitors; hit rate 67% among 1,400; AID 1347046; calls by dose curve; note: nearly all actives have a fitted effect of over 70% in size
FLuc inh counter: FLuc enzyme inhibition, Npr1 counter-screen | AID 1347047 | hit rate 0.7% among 1,400 | purified FLuc enzyme, luminescence, Km substrate | Potency, µM (highest dose often 57.6 µM), inactives show at the highest dose activity change, negative = inhibition, usual class: inhibitors | shares compounds with NPR1 antag; note: 0% is about no effect
GloSensor ctrl: reduces cGMP signal in GloSensor control cells; hit rate 69% among 1,400; Potency, µM (doses to about 57.6 µM), without a hit: top-dose activity change, negative = inhibition, actives largely listed as inhibitors; AID 1347051; shares compounds with NPR1 antag; HEK293 GloSensor cGMP, SNP-stimulated, luminescence; calls by dose curve; note: % is set by controls: 0 for no effect and ±100 for the full control effect; nearly all actives have a fitted effect of over 70% in size
* = called active by the depositor; i = inactive; ? = inconclusive; . = no result shown; [ ] = dose if it differs, or a comment. Only some compounds are listed: those with a hit (about 10% of all), similar ones and a draw of the others. Unless noted, calls come from the whole dose curve; as a rule, active = well fitted curve in the direction sought with a large enough effect; inconclusive = small, poorly fitted or top-dose-only effect, or another doubt; inactive = no such curve, though single readings can be large; an effect the other way counts as inactive or inconclusive. Potency is the fitted concentration of half-maximal effect.

SMILES	GPT2 inhibitor	HEK293 tox	NIH3T3 tox	Luciferase inh	NPR1 antag	Npr1 antag conf	NPR2 antag	FLuc inh counter	GloSensor ctrl
COc1ccc(-c2noc(CN3CCCCC3c3cccc(F)c3)n2)c(OC)c1OC (stereo unspecified)	-13.3%	?	?	i	0.2%	.	.	.	.
COC(=O)CNC(=O)C1CCCN(c2nccc(Nc3ccccc3OC)n2)C1 (stereo unspecified)	i	-8.7%	-24.1%	.	.	.	.	.	.
COc1ccc(OCC2(C)COc3ccc(C(=O)Nc4ccccc4)cc3N2)cc1 (stereo unspecified)	-4.4%[88.5 µM]	?	?	i	25.1µM*	35.3µM*	35.3µM*	-5.6%[86.2 µM]	35.3µM*
COc1cc(OC)cc(C(=O)N2CCCN(c3cc(-c4ccc(Br)cc4)[nH]n3)CC2)c1	-17.4%	39.8µM*	31.6µM*	i	11.2µM*	24.3µM*	21.7µM*	-1.7%	27.3µM*
Clc1cccc(-c2cnc([C@@H]3COCCN3Cc3cnc4ccccc4c3)[nH]2)c1	0.3%[88.5 µM]	63.1µM*	79.4µM*	i	28.2µM*	?	?	-1.3%[86.2 µM]	?
O=C(Cc1ccccn1)N1CCCN(c2ccc3nnc(-c4ccccc4)n3n2)CC1	.	-3.5%	-8.2%	.	.	.	.	.	.
N#Cc1ccccc1CN1CCCC(C(=O)NCc2ccccc2)CCNC(=O)CC1 (stereo unspecified)	i	i	-11.4%	i	3.98µM*	13.7µM*	6.11µM*	3.0%	15.3%
CCc1noc(CC2CCOC3(CCN(S(=O)(=O)c4ccccc4Cl)CC3)C2)n1 (stereo unspecified)	4.6%	?	-23.3%	i	?	21.7µM*	21.7µM*	-0.5%	17.2µM*
COc1cccc(CNc2cc(Cl)nc3ccnn23)c1	-2.2%[88.5 µM]	?	28.2µM*	i	?	39.6µM*	35.3µM*	1.8%[86.2 µM]	35.3µM*
Cn1ncc2c(C(=O)NCCc3ccc(Cl)cc3)cc(-c3ccc(Cl)nc3)nc21	i	4.1%	-36.0%	.	.	.	.	.	.
COc1ccc(-n2nc(C3CCN(Cc4cccc5ccccc45)CC3)[nH]c2=O)cc1	?	?	?	i	11.2µM*	24.3µM*	24.3µM*	-0.2%	27.3µM*
CN(CCc1ccccc1)C(=O)CCC1CCN(c2cc(NC3CC3)ncn2)CC1	?	35.5µM*	?	i	11.2µM*	21.7µM*	21.7µM*	-13.6%	13.7µM*
Cc1nc(CN2CC3(CCN(C)C3)c3cc(C(=O)NCC4CC4)ccc32)cs1 (stereo unspecified)	-24.1%[88.5 µM]	-36.9%[172 µM]	?	i	0.8%[70.6 µM]	.	.	.	.
CC(C)(C)C(=O)N[C@H]1C[C@@H](Cc2cc(CN3CCN(c4ccccc4)CC3)on2)C1(C)C	i	?	-33.6%	i	11.2µM*	19.3µM*	17.2µM*	-1.4%	12.2µM*
OC(c1cccc(C(F)(F)F)c1)c1nc(Nc2ccc3c(c2)OCO3)n[nH]1 (stereo unspecified)	0.9%[88.5 µM]	?	?	i	?	?	?	-13.7%[86.2 µM]	?
N#CC1CCN(C(=O)C2CCCN2Cc2ccc(-c3cncnc3)cc2)CC1 (stereo unspecified)	i	2.7%	-7.6%	.	.	.	.	.	.
Cc1cccc2c1nc1n2[C@@H](CNCc2ccccc2)COC1	-2.3%[88.5 µM]	?	?	i	20µM*	31.4µM*	31.4µM*	3.0%[86.2 µM]	22.2µM*
